A selection: hits, their analogues and other compounds. The true share with any hit is near 2.1%.
IDE inh = inhibits human insulin-degrading enzyme in HEK cells; P14735; inhibition, % at 5.59 µM; actives 0.41% (n = 320,000); FAbetaB cleavage, fluorescence polarization;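 active = percent inhibition above the average of all tested compounds plus 3 SD, set per screening campaign, cut at about 16% in these data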;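 note: IDE supplied by intact live HEK cells; FP after avidin binding of uncleaved biotin substrate so inhibition keeps polarization high; 0% = DMSO wells and 100% = 60 µM reference IDE inhibitor Ii1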
IDE cell activ = activators of human insulin-degrading enzyme in cells; P14735; HEK cells, FAbeta-B cleavage, fluorescence polarization; 0% vehicle, 100% cell-free pure enzyme wells; activation, % at 5.96 µM; actives 0.073% (n = 340,000); AID 493087;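 active = activation above the mean of all tested compounds plus 3 SD, set per screening campaign, cut at about 17% in these data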
LANA-H2B inh = blocks KSHV LANA binding to histone H2A/H2B | Q9QR71 | cell-free LANA-H2A/H2B peptide, fluorescence polarization | inhibition, % (test concentration not listed) | actives 0.6% (n = 320,000) | AID 2629; in the data active = inhibition mostly above about 10%, no sharp cut-off; inactive = mostly below about 6.7%
HDAC3 inhib = blocks human histone deacetylase 3. AID 2718. inhibition, % at 8.3 µM. recombinant HDAC3, fluorogenic peptide/trypsin coupled, fluorescence. actives 0.15% (n = 320,000); in the data active = inhibition above about 26%, passing the limit was not always enough; inconclusive = no clear call, values can overlap the other calls
Mot1-301 SUMO = inhibitors of SUMOylation pathway: yeast Mot1-301 growth rescue. S. cerevisiae Mot1-301 growth rescue, ATP luminescence, 38.5C; percent above DMSO median, 100 means doubled. growth rescue, % at 18.8 µM. actives 1% (n = 320,000). AID 2716;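 active = every valid replicate shows activation above 250% relative to neutral control wells; inactive = the rest, any valid replicate at or below 250%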;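 note: OY570 slx delta 5 strain wells were the positive control but not used for scaling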
Active calls of the source: *; ? = inconclusive; . = not tested or not shown; + = active, no number.

SMILES	IDE inh	IDE cell activ	LANA-H2B inh	HDAC3 inhib	Mot1-301 SUMO
COc1ccc(CSC2=NCCN2)cc1Br	1.4	-0.4	1.0	3.2	3.2
C#CCOc1ccc2c3c(c(=O)oc2c1)CCCC3	2.1	-5.3	-2.4	-17.2	-11.0
Cc1cccnc1NC(=S)Nc1ccc(F)cc1F	-3.5	-1.7	4.8	-1.0	9.4
Cn1c(N/N=C/c2cc3ccccc3nc2Cl)nc2ccccc21	-1.1	-8.2	0.9	1.5	43.6
Cc1ccc(-n2ncc3c2CCCC3NC(=O)CCc2cnccn2)cc1C (stereo not given)	3.0	3.7	7.3	-0.3	28.7
COc1ccc(NC(=O)c2nc3nccc(C)n3n2)cc1S(=O)(=O)N1CCOCC1	0.6	3.2	-0.1	1.0	-9.6
COCCNC(=S)NNC(=O)c1ccco1	-2.1	2.8	61.0*	1.2	-3.8
O=c1[nH]c(C2CCCN(S(=O)(=O)c3ccc(F)cc3)C2)nc2c1nnn2Cc1ccc(F)cc1 (stereo not given)	3.6	2.4	0.6	3.8	141.2
CC(=O)Nc1ccc(NC(=O)COC(=O)c2n[nH]c3ccccc23)cc1	1.8	19.2*	3.9	0.0	-0.3
Cc1nn(C(=O)CCCn2cc([N+](=O)[O-])cn2)c(C)c1Cl	-0.1	3.9	-1.8	0.0	2.1
CCN(CC)c1ccc(C(=O)NNC(=O)c2cccn2C)cc1	3.5	2.5	-7.0	3.8	-29.2
CC(=O)Nc1ccc(NC(=O)C2CC(=O)N(Cc3ccco3)C2)cc1 (stereo not given)	.	0.2	.	.	.
COc1ccccc1N1CCN(C2CC(=O)N(c3cccc(Cl)c3)C2=O)CC1 (stereo not given)	6.8	0.9	21.5*	5.5	13.0
CC(=O)Nc1ccc(C(=O)OCCc2ccccc2)cc1	-0.3	-1.8	14.7*	5.4	-14.1
COc1ccc(C)cc1N(CC(=O)NCCSCc1cccc(Cl)c1)S(C)(=O)=O	1.2	1.0	-4.9	-0.4	-5.3
O=C(Cc1ccc(Cl)cc1)NCC(=O)N1CCCCCC1	-1.8	6.1	0.1	0.1	-10.6
CN(C)c1ccc(/C=C(\NC(=O)c2ccccc2)C(=O)NCc2cccnc2)cc1	-0.7	-0.2	-3.9	7.1	16.8
Cc1cccc2c1[nH]c1nc(N/N=C\c3ccco3)nnc12	3.9	.	0.0	-3.2	-5.6
CSc1cc(-c2ccco2)oc1C(=O)c1ccco1	6.6	4.7	2.9	5.4	2.0
COc1ccc(-c2cc(C(F)(F)F)nc(S(C)(=O)=O)n2)cc1	-1.1	3.2	-2.6	3.7	589.5*
CCN(C(=O)C(C)N1C(=O)/C(=C/c2cccs2)SC1=S)C1CCS(=O)(=O)C1 (stereo not given)	-1.5	1.5	-9.2	3.8	-2.9
O=C(c1ccccn1)N(CC1CCCO1)C1(C(=O)NC2CCCCC2)CCCCC1 (stereo not given)	3.5	-1.5	24.9*	-8.1	-2.3
Cc1ccc(C(=O)C(C)OC(=O)c2cc(=O)[nH]c3ccccc23)cc1 (stereo not given)	4.8	-0.3	11.9	-2.1	26.1
O=C(Nc1ncccc1O)c1ccc(Oc2ccccc2)cc1	-5.2	5.4	1.8	56.3*	-15.3
CC(=O)N1N=C(c2cccs2)CC1c1ccc(C)o1 (stereo not given)	3.5	4.9	36.0*	9.9	180.7
SMILES	IDE inh	IDE cell activ	LANA-H2B inh	HDAC3 inhib	Mot1-301 SUMO
CCCN(CCC)C(=O)C1CC(=O)OC12CCCCC2 (stereo not given)	0.1	.	13.2*	3.9	-11.3
CCOc1cccc(C2C(C(=O)c3ccc(C)o3)=C(O)C(=O)N2c2nccs2)c1 (stereo not given)	-2.5	7.6	15.4*	4.6	.
CCCOc1ccc(C(=O)CCC(=O)OCC(=O)Nc2cccc(S(N)(=O)=O)c2)cc1	.	-3.8	.	.	.
O=C1CC[C@@H](OCc2ccccc2)CCN1CC[C@H](Sc1ccccc1)c1ccccc1	1.4	-0.8	-2.2	8.1	-5.1
S=C1NC2(CCCC2)N=C1c1ccccc1	3.1	-0.6	-2.6	7.5	490.1*
O=C(COc1ccc(F)cc1Br)N1CCN(S(=O)(=O)/C=C/c2ccccc2)CC1	-7.8	9.8	87.3*	3.9	8.7
Nc1ccc(-c2c3ccc(=O)cc-3oc3cc(O)ccc23)cc1C(=O)O	16.7*	47.4*	37.6*	11.5	31.4
CCc1ccc(NC(=O)C(C)OC(=O)Cc2cc(OC)c(OC)c(OC)c2)cc1 (stereo not given)	6.1	1.1	.	.	.
O=C(COc1ccccc1O)NCCN1CCOCC1	4.7	2.4	-1.8	-3.0	455.3
CCOc1ccc(-n2c(=O)c3sccc3n(CC(=O)NC3CCCCC3)c2=O)cc1	0.3	0.0	28.6*	-2.8	-11.4
CCOC(=O)C1=C(c2ccccc2)NC(N)=NC1c1ccc(OCc2ccc(Cl)cc2)c(OC)c1 (stereo not given)	2.3	19.1*	4.6	.	41.6
O=C(CC1SC(N2CCCC2)=NC1=O)Nc1ccc(C(=O)Nc2ncccc2O)cc1 (stereo not given)	3.8	3.6	2.8	93.7*	10.0
COc1ccc(CCC(=O)NNC(=O)Nc2ccc(C(C)=O)cc2)cc1	-6.2	1.5	5.0	9.2	-4.3
Cc1nc2c(C)cccn2c1/C(O)=C1\C(=O)C(=O)N(CCN(C)C)C1c1ccccc1 (stereo not given)	4.6	1.5	11.6*	1.9	12.2
CC(NC(=O)COc1cccc(Br)c1)C(=O)O (stereo not given)	-0.9	1.6	1.9	3.3	997.2*
COc1cccc(C2NC(=S)NC3=C2CCc2ccccc23)c1 (stereo not given)	1.3	4.5	-5.1	-0.9	-3.8
CCCCNC(=O)C1CCN(Cc2ccccn2)CC1	1.0	1.1	0.8	3.2	303.0*
CCOC(=O)Cn1c(=O)cc(C)c2ccccc21	-0.8	-3.4	1.9	-3.3	-16.0
COc1ccc2c(CC(=O)O)cc(=O)oc2c1	5.3	6.2	0.2	-19.1	-20.2
CN1CCN(C(=O)CCCN2C(=O)/C(=C/c3cccc(Br)c3)SC2=S)CC1	.	2.9	.	.	.
Cc1ccc2c(c1)[C@H]1[C@H](CO2)[C@H](c2ccccc2)[C@]2(C)C(=O)Nc3ccc(F)cc3C(=O)N12	.	-0.7	.	.	.
O=C(NCc1cccnc1)c1cc2ccccc2oc1=O	-3.0	-0.1	-0.1	8.8	-3.3
CCCCN(C(=O)CSc1nnc(-c2ccccc2OC)n1C)c1c(N)n(Cc2ccccc2)c(=O)[nH]c1=O	6.9	-4.3	+	-0.1	-1.2
Fc1ccc(CSc2nnc(-c3ccncc3)o2)cc1	2.7	-2.6	-1.3	8.1	-10.3
O=C(C1COc2ccccc2O1)N1CCN(c2nc3ccc([N+](=O)[O-])cc3s2)CC1 (stereo not given)	3.9	7.6	-0.1	-0.1	534.7*

Bioassay records (PubChem)
